Experimental data from PubChem BioAssay (NCI).
This is part of a sample that, as a whole, favours compounds with a hit. Of some 79,000 tested, about 15% had one in any assay. Activity calls are given as the source filed them. No stated cut-off is given here; in the data, active means growth inhibition above about 70%; inactive means the rest.

Legend:
[1] = NCI Yeast Anticancer Drug Screen. Data for the rad52 strain (AID 147);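 further: 0% = growth of vehicle-treated control cultures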; settings: S. cerevisiae rad52 mutant growth inhibition, stronger effect = higher value
Summary of the method: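 Genetically altered yeast (DNA damage repair defect) treated with compound; inhibition calculated relative to vehicle.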

[2] = NCI Yeast Anticancer Drug Screen. Data for the wt1 strain (AID 149);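 further: 0% = growth of vehicle-treated wt1 cultures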; settings: S. cerevisiae wt1 strain (SPY 50644) growth inhibition, stronger effect = higher value
Summary of the method: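 Yeast wt1 strain exposed to compounds; growth inhibition measured relative to vehicle-treated controls.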

[3] = NCI Yeast Anticancer Drug Screen. Data for the rad50EPP+ strain (AID 151);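 further: 0% = growth of vehicle-treated control cultures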; settings: S. cerevisiae rad50 mutant strain, stronger effect = higher value
Summary of the method: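 Strain rad50EPP+; compound exposure; % growth inhibition vs vehicle.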

[4] = NCI Yeast Anticancer Drug Screen. Data for the mgt1 strain (AID 153); settings: S. cerevisiae mgt1 mutant growth inhibition, stronger effect = higher value
Summary of the method: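 Read-out: yeast growth inhibition vs vehicle control. Strain mgt1, drawn from a panel altered in DNA damage repair or cell cycle control.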

[5] = NCI Yeast Anticancer Drug Screen. Data for the rad50 strain (AID 155);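 further: 0% = growth of vehicle-only cultures of the same strain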; settings: S. cerevisiae rad50 strain growth inhibition, stronger effect = higher value
Summary of the method: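 Yeast carrying a defined DNA repair defect were exposed to test compounds, and growth was compared with vehicle-treated controls to give percent inhibition.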

[6] = NCI Yeast Anticancer Drug Screen. Data for the mec2-1 strain (AID 157); settings: S. cerevisiae mec2-1 strain, stronger effect = higher value
Summary of the method: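 Cells of the genetically defined mec2-1 yeast strain are incubated with test compound. Inhibition of growth is calculated against vehicle-treated controls.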

[7] = NCI Yeast Anticancer Drug Screen. Data for the sgs1 mgt1 strain (AID 161);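 further: 0% = growth of cultures given vehicle only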; settings: S. cerevisiae sgs1 mgt1 strain, stronger effect = higher value
Summary of the method: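 Read-out: growth inhibition vs vehicle controls. Cells: mutant yeast strain deficient in DNA damage repair.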

[8] = NCI Yeast Anticancer Drug Screen. Data for the CLN2oe strain (AID 163);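 further: 0% = growth of vehicle-only control cultures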; settings: S. cerevisiae CLN2oe strain, stronger effect = higher value
Summary of the method: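 Strain altered in cell-cycle control, incubated with compound; growth compared to solvent-treated controls.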

[9] = NCI Yeast Anticancer Drug Screen. Data for the cln2 rad14 strain (AID 165);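 further: 0% = growth equal to vehicle treated cultures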; settings: S. cerevisiae cln2 rad14 strain, stronger effect = higher value
Summary of the method: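 The screen exposed genetically defined yeast (cln2 rad14) to test compounds and scored growth inhibition relative to vehicle-treated controls.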

[10] = NCI Yeast Anticancer Drug Screen. Data for the bub3 strain (AID 167); settings: S. cerevisiae bub3 mutant strain, stronger effect = higher value
Summary of the method: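 Compounds were applied to a genetically altered yeast strain carrying a cell-cycle control defect. Growth inhibition was scored against vehicle-treated controls.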

[11] = NCI Yeast Anticancer Drug Screen. Data for the wt2 strain (AID 169);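 further: 0% = growth of vehicle-treated yeast cultures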; settings: S. cerevisiae wt2 strain growth inhibition, stronger effect = higher value
Summary of the method: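 Steps: yeast strain treated with compound; growth recorded; inhibition calculated relative to cultures given vehicle alone.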

[12] = NCI Yeast Anticancer Drug Screen. Data for the mlh1 strain (AID 171);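 further: 0% = growth of vehicle-treated control cultures of the same strain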; settings: S. cerevisiae mlh1 strain growth inhibition, stronger effect = higher value
Summary of the method: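 Yeast screen: mutant strain plus compound, growth scored against vehicle control wells.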

[13] = NCI Yeast Anticancer Drug Screen. Data for the sgs1 strain (AID 173);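 further: 0% = growth of vehicle-only control cultures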; settings: S. cerevisiae sgs1 mutant, stronger effect = higher value
Summary of the method: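 Inhibition of yeast growth served as the measure. The mutant strain was treated with each compound, and growth was normalised to cultures receiving vehicle alone.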

[14] = NCI Yeast Anticancer Drug Screen. Data for the mlh1 rad18 strain (AID 175); settings: S. cerevisiae mlh1 rad18 strain growth inhibition, stronger effect = higher value
Summary of the method: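 Compound-treated yeast growth, normalised to vehicle controls. Strain bears defined DNA repair mutations.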

[15] = NCI Yeast Anticancer Drug Screen. Data for the rad18 strain (AID 177); settings: S. cerevisiae rad18 mutant growth inhibition, stronger effect = higher value
Summary of the method: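 Inhibition values reflect reduced yeast growth compared with vehicle-treated controls, using a strain engineered with a DNA damage repair defect.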

[16] = at 5.0 µM (retest, dose inferred, filed as 0.5)
[17] = at 50.0 µM (retest, dose inferred, filed as 5.0)

Measured: growth inhibition

Cc1c2cc[n+](Cc3ccc(I)cc3)cc2c(C)c2c1[nH]c1ccccc12
inactive: [1]; at 1.2 µM 39% | [1]; at 3.7 µM 36% | [2]; at 1.2 µM 10% | [2]; at 3.7 µM 8% | [3]; at 1.2 µM 30% | [3]; at 3.7 µM 29% | [3]; at 11.0 µM 34% | [4]; at 1.2 µM 9% | [4]; at 3.7 µM -1% | [5]; at 1.2 µM 18% | [5]; at 3.7 µM 12% | [5]; [16] 5% | [6]; at 1.2 µM 19% | [6]; at 3.7 µM 8% | [6]; [16] 33% | [8]; at 1.2 µM 14% | [8]; at 3.7 µM 19% | [9]; [16] 17% | [10]; at 1.2 µM 18% | [10]; at 3.7 µM 18% | [10]; [16] 55% | [11]; at 1.2 µM -21% | [11]; at 3.7 µM -24% | [12]; at 1.2 µM 35% | [12]; at 3.7 µM 35% | [13]; at 1.2 µM 42% | [13]; at 3.7 µM 27% | [14]; [16] 35% | [15]; at 1.2 µM 40% | [15]; at 3.7 µM 31%
active: [1]; at 11.0 µM 96% | [1]; at 33.0 µM 98% | [1]; at 100.0 µM 95% | [2]; at 11.0 µM 89% | [2]; at 33.0 µM 98% | [2]; at 100.0 µM 97% | [3]; at 33.0 µM 90% | [3]; at 100.0 µM 96% | [4]; at 11.0 µM 90% | [4]; at 33.0 µM 97% | [4]; at 100.0 µM 96% | [5]; at 11.0 µM 96% | [5]; at 33.0 µM 95% | [5]; [17] 93% | [5]; at 50.0 µM 85.5% | [5]; at 100.0 µM 89% | [6]; at 11.0 µM 96% | [6]; at 33.0 µM 97% | [6]; [17] 95% | [6]; at 50.0 µM 87.2% | [6]; at 100.0 µM 95% | [7]; [16] 74% | [7]; [17] 94% | [7]; at 50.0 µM 85.8% | [8]; at 11.0 µM 92% | [8]; at 33.0 µM 97% | [8]; at 100.0 µM 94% | [9]; [17] 94% | [9]; at 50.0 µM 86% | [10]; at 11.0 µM 97% | [10]; at 33.0 µM 96% | [10]; [17] 94% | [10]; at 50.0 µM 83.3% | [10]; at 100.0 µM 89% | [11]; at 11.0 µM 87% | [11]; at 33.0 µM 97% | [11]; at 100.0 µM 96% | [12]; at 11.0 µM 95% | [12]; at 33.0 µM 97% | [12]; at 100.0 µM 96% | [13]; at 11.0 µM 96% | [13]; at 33.0 µM 97% | [13]; at 100.0 µM 96% | [14]; [17] 94% | [14]; at 50.0 µM 89.8% | [15]; at 11.0 µM 97% | [15]; at 33.0 µM 96% | [15]; at 100.0 µM 93%

CNC(=O)OCc1c(COC(=O)NC)c2n(c1C)-c1ccc(OC)cc1CCC2
inactive: [1]; at 1.2 µM -18% | [1]; at 3.7 µM -24% | [1]; at 11.0 µM -20% | [2]; at 1.2 µM -45% | [2]; at 3.7 µM -53% | [2]; at 11.0 µM -57% | [3]; at 1.2 µM -6% | [3]; at 3.7 µM -7% | [3]; at 11.0 µM -8% | [3]; at 33.0 µM 6% | [3]; at 100.0 µM 15% | [4]; at 1.2 µM -32% | [4]; at 3.7 µM -35% | [4]; at 11.0 µM -34% | [5]; at 1.2 µM -35% | [5]; at 3.7 µM -38% | [5]; [16] 25% | [5]; at 11.0 µM -43% | [6]; at 1.2 µM -61% | [6]; at 3.7 µM -29% | [6]; [16] 2% | [6]; at 11.0 µM -52% | [7]; [16] 17% | [8]; at 1.2 µM -12% | [8]; at 3.7 µM -16% | [8]; at 11.0 µM -5% | [9]; [16] 45% | [10]; at 1.2 µM -16% | [10]; at 3.7 µM -26% | [10]; [16] 45% | [10]; at 11.0 µM -30% | [11]; at 1.2 µM 8% | [11]; at 3.7 µM 9% | [11]; at 11.0 µM -7% | [11]; at 33.0 µM 66% | [12]; at 1.2 µM -42% | [12]; at 3.7 µM -31% | [12]; at 11.0 µM -47% | [13]; at 1.2 µM -15% | [13]; at 3.7 µM -15% | [13]; at 11.0 µM -16% | [14]; [16] 17% | [15]; at 1.2 µM -45% | [15]; at 3.7 µM -43% | [15]; at 11.0 µM -48%
active: [1]; at 33.0 µM 96% | [1]; at 100.0 µM 99% | [2]; at 33.0 µM 96% | [2]; at 100.0 µM 100% | [4]; at 33.0 µM 98% | [4]; at 100.0 µM 99% | [5]; at 33.0 µM 95% | [5]; [17] 99% | [5]; at 50.0 µM 85.7% | [5]; at 100.0 µM 99% | [6]; at 33.0 µM 95% | [6]; [17] 99% | [6]; at 50.0 µM 89.1% | [6]; at 100.0 µM 99% | [7]; [17] 99% | [7]; at 50.0 µM 90% | [8]; at 33.0 µM 87% | [8]; at 100.0 µM 100% | [9]; [17] 98% | [9]; at 50.0 µM 88.2% | [10]; at 33.0 µM 97% | [10]; [17] 100% | [10]; at 50.0 µM 87.2% | [10]; at 100.0 µM 99% | [11]; at 100.0 µM 98% | [12]; at 33.0 µM 98% | [12]; at 100.0 µM 99% | [13]; at 33.0 µM 95% | [13]; at 100.0 µM 99% | [14]; [17] 98% | [14]; at 50.0 µM 86.9% | [15]; at 33.0 µM 96% | [15]; at 100.0 µM 98%
